In PubChem BioAssay AID2235 (The Scripps Research Institute Molecular Screening Center, 2010) one finds inhibition data, which are given here for 93 compounds.

The whole screen tested about 320,000 compounds, of which about 2,800 (0.88%) were called active.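 How the source made its calls: active means inhibition above the mean inhibition of all tested compounds plus 3 SD, computed separately for each screening campaign (cut at about 15% in these data); inactive means the rest.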 The sample as a whole holds a higher share of actives than the screen did.

The test deals with Serine/threonine-protein phosphatase PP1-alpha catalytic subunit (Homo sapiens) (UniProt P62136). The experiment in a line: PP1-alpha phosphatase inhibitors, primary screen, counter-screen for PP5 inhibitor project, biochemical, fluorescence, OMFP substrate, single point (AID 2235). Conditions: purified PP1alpha, at 6.7 µM, active compounds read high. (In general: A counterscreen serves to expose hits that act by an unwanted route or on another target.)
Chain of Serine/threonine-protein phosphatase PP1-alpha catalytic subunit (Homo sapiens) (P62136 whole entry, looked up): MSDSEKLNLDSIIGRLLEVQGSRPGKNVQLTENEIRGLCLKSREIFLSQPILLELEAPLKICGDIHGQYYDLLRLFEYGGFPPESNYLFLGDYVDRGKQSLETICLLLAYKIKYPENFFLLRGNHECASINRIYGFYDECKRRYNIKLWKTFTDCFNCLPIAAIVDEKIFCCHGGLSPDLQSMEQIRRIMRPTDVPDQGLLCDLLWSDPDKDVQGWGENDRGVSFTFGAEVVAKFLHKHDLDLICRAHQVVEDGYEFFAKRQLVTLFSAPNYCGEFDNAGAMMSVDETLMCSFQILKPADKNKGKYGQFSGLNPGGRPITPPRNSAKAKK
A word on the inhibition: it is the relative decrease from the control value, in per cent. As for `COc1ccc(C)cc1-n1nnnc1SCc1nc2ccccc2c(=O)[nH]1`, the inhibition is 9.72% (inactive).

Turning to `c1ccc(-c2cc(-c3ccccc3)[nH]n2)cc1`, the inhibition was 2.76% (inactive).

In the case of `Cn1cnc(C(F)(F)F)c1-c1ccc([N+](=O)[O-])cc1`, the inhibition was -0.23% (inactive).

In the case of `CCCCNCc1ccc(SC)cc1`, the inhibition was -2.43% (inactive).

Consider `O=C(O)CC(CC(=O)N1CCOCC1)c1ccccc1` (stereo not drawn), for which the inhibition was -2.86% (inactive).

In the case of `Cc1ccc(CSCC2Nc3ccc(C(=O)N4CCN(c5ccc(F)cc5)CC4)cc3NC2=O)cc1` (stereo not drawn), the inhibition was 17.7% (active).

`Cc1ccc(NC(=O)N2CCC(c3nc4c(nnn4Cc4c(F)cccc4Cl)c(=O)[nH]3)CC2)cc1`: the inhibition is 4.5% (inactive).

For `Cc1ccc(NC(=O)CSc2nnc(-c3cnccn3)n2Cc2ccco2)cc1C`, the inhibition was 1.95% (inactive).

As to `CCC(=C/c1sc2ccc3ccccc3c2[n+]1C)/C=C1\Sc2ccc3ccccc3c2N1C`, the inhibition is 79.3% (active).

For `COc1ccccc1/C=N/Nc1nc(C)c(C(C)=O)s1`, the inhibition was 1.23% (inactive).

Consider `CCN(CCNC(=O)C1=C(C)C(=O)OC12CCC(C)CC2)c1ccccc1` (stereo not drawn), for which the inhibition is -1.92% (inactive).

As to `CCCCn1c(SCC(=O)N2CCCC2=O)nc2cc(S(N)(=O)=O)ccc21`, the inhibition is 2.2% (inactive).

For the compound `CC(C)(C)OC(=O)N1CCC(NC(=O)c2[nH]cnc2C(=O)N[C@@H](Cc2ccccc2)C(=O)OCc2ccccc2)CC1`, the inhibition was 5.67% (inactive).

Consider `O=C(OCC1OC(Oc2ccc(O)cc2)C(O)C(O)C1O)c1ccccc1` (stereo not drawn), for which the inhibition was -5.64% (inactive).

Turning to `Cc1ccc(-c2nc(SCC(=O)Nc3ccccc3OC(F)F)c3c(C)c(C(=O)O)sc3n2)cc1`, the inhibition was 52% (active).

As to `CCC(c1nnnn1Cc1ccco1)N(CCc1ccccc1)Cc1cc2cccc(C)c2[nH]c1=O` (stereo not drawn), the inhibition is 7.62% (inactive).

With `CCCCOc1ccc(-c2nnc(-c3ccco3)o2)cc1`, the inhibition is 3.14% (inactive).

Consider `CCOc1cc(C2C(C(=O)c3ccco3)=C(O)C(=O)N2Cc2ccccc2)ccc1O` (stereo not drawn), for which the inhibition was 4.74% (inactive).

Take `Cc1ccc(OCC(=O)NCCCNC(=O)c2ccco2)cc1C`: the inhibition was 2.4% (inactive).

`N#CC1=C(N)Oc2c(ccc3cccnc23)C1c1ccncc1` (stereo not drawn): the inhibition was -1.75% (inactive).

Turning to `CCOC(=O)N1CCN(S(=O)(=O)c2cc3c(cc2C)NC(=O)CO3)CC1`, the inhibition was -2.81% (inactive).

Turning to `O=C(c1ccco1)N1CCN(C(=S)Nc2cc(F)cc(F)c2)CC1`, the inhibition was -1.12% (inactive).

Consider `COCCNC(=O)Nc1ccc2nc(-c3ccco3)c(-c3ccco3)nc2c1`, for which the inhibition is 22.8% (active).

`Cc1ccc(-c2cc(C(=O)Nc3nn[nH]n3)c3ccccc3n2)c(C)c1`: the inhibition is 21.8% (active).

For `Cc1ccc(S(=O)(=O)CCC(=O)OCc2ccccc2)cc1`, the inhibition was -6.27% (inactive).

Turning to `NS(=O)(=O)c1cccc(NC(=O)CN2CCCc3ccccc32)c1`, the inhibition is -0.85% (inactive).

On to `CCc1ccc(NC(=O)CSc2nnc(-c3cnccn3)n2Cc2ccco2)cc1`, for which the inhibition is 2.61% (inactive).

Turning to `O=C(Nc1nc(-c2ccco2)c(-c2ccco2)s1)c1ccco1`, the inhibition is 26.9% (active).

Consider `CC(=O)Oc1cc2c(C(=O)NCCN3CCOCC3)c(C)oc2c2ccccc12`, for which the inhibition was -0.6% (inactive).

As for `CCOc1cccc(-c2nn3c(-c4ccccn4)nnc3s2)c1`, the inhibition is 16.3% (active).

Consider `O=C1CC(c2c(F)cccc2Cl)C(n2cncn2)C(O)=C1C1NCCc2ccccc21` (stereo not drawn), for which the inhibition was 3.05% (inactive).

With `Cc1ccc(N(C(=O)c2ccc(CN3CCOCC3)o2)C(C(=O)NCCC(C)C)c2cccs2)c(C)c1` (stereo not drawn), the inhibition was -1.98% (inactive).

For `[2H]C(CCOS(N)(=O)=O)c1ccccc1` (stereo not drawn), the inhibition is -3.22% (inactive).

For the compound `COc1ccc(NC(=O)CN(C)C(=O)c2cc(C3CC3)nn2-c2ccccc2)cc1`, the inhibition is -0.28% (inactive).

Regarding `C=CCn1c(SCc2csc(C)n2)nc2scc(-c3ccc(C)o3)c2c1=O`, the inhibition was -0.82% (inactive).

In the case of `Cc1ccc(N2C(=O)C3C4C=CC(CC4)C3C2=O)cc1Br` (stereo not drawn), the inhibition was -2.3% (inactive).

For `CN(C)c1ccc(/C=N/Nc2cc(N3CCOCC3)nc(N3CCOCC3)n2)cc1`, the inhibition was -2.51% (inactive).

With `COc1cc(/C=C/C(=O)OCC(=O)NC(=O)NCc2ccccc2)ccc1OCC#N`, the inhibition was -4.2% (inactive).

`C#CCOCCOCCOCCNc1nc(N2CCN(C(=O)[C@H](CCCCN)n3cc(CCC(=O)O)nn3)CC2)nc(N2CCN(C(=O)[C@H](CCCCN)n3cc(CC(C)O)nn3)CC2)n1` (stereo partly drawn): the inhibition is 5.96% (inactive).

`CCN(CC)CCNC(=O)c1ccc(NC(=O)c2cc(-c3ccncc3)nc3ccccc23)cc1`: the inhibition was -7.72% (inactive).

For the compound `COCCNC(=O)C1CCN(C(=O)C2CC(=O)N(c3ccc(C)cc3)C2)CC1` (stereo not drawn), the inhibition is -0.32% (inactive).

Turning to `CN1C(=O)/C(=C\c2ccc(-c3ccccc3)o2)SC1=S`, the inhibition was -2.09% (inactive).

For the compound `O=C(/C=C/c1cccc([N+](=O)[O-])c1)N1CCN(Cc2ccccc2)CC1`, the inhibition was 1.31% (inactive).

As for `CC1=NN(c2ccccc2)C(=O)C1C(=O)c1ccc([N+](=O)[O-])cc1` (stereo not drawn), the inhibition was -1.75% (inactive).

For `CCn1c(COc2cccc(OC)c2)nnc1SCC(=O)N1CCOCC1`, the inhibition was -1.11% (inactive).

In the case of `CCOc1ccc(-n2c(SCC(=O)Nc3ccc(OC)cc3)nc3sc4c(c3c2=O)CCN(C)C4)cc1`, the inhibition is 11.8% (inactive).

Regarding `O=C(O)c1cccc(NC(=O)c2cc(-c3cccc(Cl)c3)nc3ccccc23)c1`, the inhibition is 8.21% (inactive).

Regarding `Nc1ccc2nc3c(=O)[nH]c(=S)[nH]c3nc2c1`, the inhibition was 41.9% (active).

For the compound `CC(=O)c1ccc(N2CCN(S(=O)(=O)c3ccc4c(c3)CC(=O)N4C)CC2)cc1`, the inhibition was 20.6% (active).

For `c1ccc(-c2nccc(-c3ccc(-n4cnc5ccccc54)cc3)n2)nc1`, the inhibition is 44.6% (active).

Take `O=C(COc1ccc(S(=O)(=O)NCc2ccccc2)cc1)N1CCOCC1`: the inhibition is 0.87% (inactive).

For the compound `Cc1nn(C)cc1CNC(=O)Nc1ccc(Cl)cc1`, the inhibition is -6.68% (inactive).

With `O=C(NCc1ccccc1)C(c1cccnc1)N(C(=O)c1csnn1)c1ccc(F)cc1` (stereo not drawn), the inhibition is 8.74% (inactive).

On to `NC(=O)c1ccsc1NC(=O)COC(=O)Cc1n[nH]c(=O)c2ccccc12`, for which the inhibition was -0.46% (inactive).

In the case of `COC(=O)CC(=O)N1CCN(c2ccc(Cl)c(Cl)c2)CC1`, the inhibition is -1.17% (inactive).

As for `N#Cc1ccccc1S(=O)(=O)N1CCN(Cc2c(O)ccc3ccccc23)CC1`, the inhibition was 0.2% (inactive).

In the case of `CC(C)Oc1ccc(CC(=O)NNC(=S)Nc2ccc(Br)cc2)cc1`, the inhibition is 6.13% (inactive).

For the compound `C/C(=N\c1nc2ccccc2n1C)c1cc(Cl)ccc1O`, the inhibition was 22% (active).

On to `Cc1cc(C)c(S(=O)(=O)NCCCN2CCOCC2)cc1Br`, for which the inhibition was -3.53% (inactive).

Regarding `O=C(/C=C/c1ccc(F)cc1)NC(=S)NNC(=O)c1cccnc1`, the inhibition was 24.8% (active).

Take `CC(C)c1nnc(NC(=O)CCC(=O)N2CCN(c3cccc(Cl)c3)CC2)s1`: the inhibition was -3.62% (inactive).

Regarding `CCn1c(SCC(=O)Nc2cc(C)ccc2C)nnc1-c1cnccn1`, the inhibition is 20.4% (active).

As to `CCN(c1ccccc1)S(=O)(=O)c1ccc(C(=O)Nc2nccs2)cc1`, the inhibition is 1.49% (inactive).

As for `O=C(CCC1CCCC1)N=C1SC2CS(=O)(=O)CC2N1Cc1ccccc1` (stereo not drawn), the inhibition was 5.06% (inactive).

For the compound `COC(C[C@@H](O)C[C@@H](O)[C@H](C)OCc1ccccc1)OC`, the inhibition was 0.46% (inactive).

With `Cc1cc(C(=O)OCC(=O)NCc2ccco2)c(C)n1-c1ccccc1`, the inhibition is -0.54% (inactive).

Take `COc1ccc(/C=C2\SC(=O)N(CCC(=O)NC3CCS(=O)(=O)C3)C2=O)cc1` (stereo not drawn): the inhibition was -1.73% (inactive).

On to `Cc1ccc(NC(=S)NC(NC(=O)Cc2cccc3ccccc23)C(Cl)(Cl)Cl)cc1` (stereo not drawn), for which the inhibition is 16.6% (active).

Take `CCCCCCCCCCOC(=O)Cn1c(COc2ccc(C)cc2)[n+](C)c2ccccc21`: the inhibition was 44.7% (active).

On to `COc1ccc(NC(=S)SC)cc1OC`, for which the inhibition is -7.31% (inactive).

On to `O=C(Nc1cccc(-c2nc3ccccc3[nH]2)c1)c1ccc(C(=O)Nc2cccc(-c3nc4ccccc4[nH]3)c2)cc1`, for which the inhibition was 18.9% (active).

For the compound `Cc1ccnc(N2CCN(C(=O)CSc3nc4ccccc4nc3N3CCCCC3)CC2)c1`, the inhibition is 2.11% (inactive).

Consider `CC(C)(C)NC(=O)Cn1c(SCC(=O)Nc2nccs2)nc2ccccc21`, for which the inhibition was -0.87% (inactive).

Regarding `COc1ccc(-c2nnc(SCC(=O)Nc3cccnc3Cl)n2C)cc1`, the inhibition is -4.29% (inactive).

On to `COc1ccc(CN2CCN(Cc3ccc(OC)c(OC)c3OC)CC2)cc1`, for which the inhibition is -0.69% (inactive).

As to `COc1ccc(-n2nc3c(N4CCC(C(=O)NCc5ccccc5)CC4)nnc(C)c3c2C)cc1`, the inhibition was 4.6% (inactive).

In the case of `Cc1cc(C)c(S(=O)(=O)NCC(c2ccc3c(c2)OCO3)N2CCOCC2)c(C)c1` (stereo not drawn), the inhibition was -3.95% (inactive).

Turning to `CCCn1nc(C(=O)Nc2ccc3nc(C)sc3c2)c2ccccc2c1=O`, the inhibition was -3.9% (inactive).

On to `COCCN(CCOC)S(=O)(=O)c1ccc(C(=O)Nc2nc3c(s2)CCc2ccccc2-3)cc1`, for which the inhibition is 22.6% (active).

With `Cc1cc(C)c(C(N)=O)c(Cl)n1`, the inhibition was -1.75% (inactive).

Consider `Clc1ccc(-n2nnnc2-c2cnc(-c3ccccn3)nc2-c2cccs2)cc1`, for which the inhibition is 75.5% (active).

In the case of `Cc1cccc(COc2ccccc2/C=N/Nc2ccc([N+](=O)[O-])cc2)c1`, the inhibition is 6.78% (inactive).

As to `Cc1ccc2c(c1)NCC(C(=O)NC1CCC(C)CC1)O2` (stereo not drawn), the inhibition is -3.3% (inactive).

On to `Cc1nn(-c2ncc(C(F)(F)F)cc2Cl)c(=O)n1-c1ccccc1`, for which the inhibition is -0.83% (inactive).

For `Cc1nnc(NC(=O)/C=C/c2ccco2)s1`, the inhibition was -3.35% (inactive).

`CSc1ccc(/C=N\NC(=O)COc2ccc(Cl)cc2Br)cc1`: the inhibition is 45.6% (active).

With `COc1cccc(NC(=O)Cn2c3ccccc3c3nc4n(c(=O)c32)CCS4)c1`, the inhibition was -2.19% (inactive).

Take `COCCN(CCOC)S(=O)(=O)c1ccc(/C(O)=C(\C#N)c2nc3ccccc3[nH]2)cc1`: the inhibition was -3.73% (inactive).

As for `Cc1ccc(N=C2NC(=O)c3cccc([N+](=O)[O-])c32)cc1`, the inhibition was -1.21% (inactive).

As for `CCc1cccc(NC(=O)COC(=O)C2CCN(c3ccc(C(F)(F)F)cn3)CC2)c1`, the inhibition is 3.82% (inactive).

As to `O=C(c1ccccc1)N1N=C(c2ccccc2O)CC1c1ccc(Br)cc1` (stereo not drawn), the inhibition was 6.46% (inactive).

For the compound `CSc1ncccc1C(=O)Nc1ccc2c(c1)OCO2`, the inhibition is -1.92% (inactive).

For `Cc1cc(Nc2cccc(F)c2)n2ncnc2n1`, the inhibition was -2.78% (inactive).
